In PubChem BioAssay (Tox21) one finds Potency data, which are given here for 8 compounds.

Assay [1] is described as follows: Nuclear factor erythroid 2-related factor 2/antioxidant responsive element (Nrf2/ARE) small molecule agonists: qHTS cell viability counter screen in human keratinocytes (AID 1919968; active = well fitted curve in the direction sought with a large enough effect in the repeat runs; an effect the other way counts as inactive or inconclusive; also: nearly all actives have a fitted effect of over 55% in size; also: potency is read from the fitted curve at half-maximal effect). The settings on record: KeratinoSens HaCaT ARE cells viability, CellTiter-Fluor, 24 h; series mostly up to 92.4 µM. In outline: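 Stably transfected HaCaT (KeratinoSens), 1,500/well. Test agents in DMSO were applied for 23 h, 37 C/5% CO2. CellTiter-Fluor was incubated 1 h before the fluorescence read.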

The nature of assay [2]: Nuclear factor erythroid 2-related factor 2/antioxidant responsive element (Nrf2/ARE) small molecule agonists: luciferase reporter gene qHTS assay in human keratinocytes (AID 1919969). Also: nearly all actives have a fitted effect of over 35% in size. The settings on record: KeratinoSens HaCaT ARE-luciferase, luminescence, 24 h; series mostly up to 92.4 µM.
For assay [3], the target named is Gonadotropin-releasing hormone receptor (Homo sapiens) (UniProt P30968). As to the kind of experiment: Human gonadotropin-releasing hormone receptor (GnRHR) small molecule agonists, calcium flux assay in GnRHR-HEK293 cells (AID 1920063). Also: nearly all actives have a fitted effect of over 35% in size. To be noted: calcium flux fluorescence, agonist mode; series mostly up to 57.6 µM. In outline: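 Stable human GnRHR HEK293 line. 18 h plating, then calcium dye for 1 h at 37 C. Agonist-mode compound addition from DMSO stocks; fluorescence monitored 3 min.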
Chain of Gonadotropin-releasing hormone receptor (Homo sapiens) (P30968 whole entry, looked up): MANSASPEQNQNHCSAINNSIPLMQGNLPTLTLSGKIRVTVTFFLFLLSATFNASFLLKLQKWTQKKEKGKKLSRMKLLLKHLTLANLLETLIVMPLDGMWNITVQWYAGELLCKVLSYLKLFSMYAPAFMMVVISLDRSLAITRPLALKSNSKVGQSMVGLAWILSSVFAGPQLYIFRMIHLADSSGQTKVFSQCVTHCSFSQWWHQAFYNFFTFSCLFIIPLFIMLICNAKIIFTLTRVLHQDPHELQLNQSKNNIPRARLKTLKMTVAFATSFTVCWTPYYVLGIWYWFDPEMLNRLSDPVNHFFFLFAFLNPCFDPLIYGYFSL
(In general: Calcium assays in cells follow changes in intracellular calcium, usually with a dye or a luminescent sensor.)

The target of assay [4] is KiSS-1 receptor (Homo sapiens) (UniProt Q969F8). The assay is described as follows: Human kisspeptin (KISS1R) small molecule agonists, calcium flux assay in KISS1R-HEK293 cells (AID 1920064; active = well fitted curve in the direction sought with a large enough effect in the repeat runs; an effect the other way counts as inactive or inconclusive). The settings on record: KISS1R-HEK293, calcium flux fluorescence, agonist; series mostly up to 76.8 µM. Summed up:
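After overnight (18 h) culture at 37 C/5% CO2, human KISS1R-HEK293 cells received calcium dye for 1 h, then test compound; emission at 540 nm (excitation 480 nm) was tracked for 3 min.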

Assay [5] in a line: p53 small molecule agonists, cell-based qHTS assay with rat liver microsomes (AID 1963578). To be noted: HCT-116 p53RE-bla, beta-lactamase ratio, 16 h; series mostly up to 66 µM. In outline: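 p53RE-bla cells, 4,000/well, pre-incubated 5 h, then given compounds plus rat liver microsomes (0.5 mg/mL final) and NADPH (0.5 mg/mL final). Incubation 16 h at 37 C; beta-lactamase reporter read by LiveBLAzer fluorescence after 2 h at room temperature.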

Assay [6] in a line: p53 small molecule agonists, cell-based qHTS assay with human liver microsomes: qHTS cell viability counter screen (AID 1963579). Also: nearly all actives have a fitted effect of over 45% in size. To be noted: p53RE-bla HCT-116 viability, ATP luminescence, 16 h, HLM; series mostly up to 66 µM. In outline: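 p53RE-bla cells, 4,000/well, dosed 5 hours after plating, with human liver microsomes (0.5 mg/mL final) plus NADPH (0.5 mg/mL final), 16 hours at 37 C. Viability read as CellTiter-Glo luminescence after 30 min at room temperature.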

A short description of assay [7]: p53 small molecule agonists, cell-based qHTS assay with rat liver microsomes: qHTS cell viability counter screen (AID 1963580). Also: nearly all actives have a fitted effect of over 45% in size. To be noted: p53RE-bla HCT-116 + rat microsomes, ATP viability, 16 h; series mostly up to 66 µM. Summed up: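 Luminescent ATP readout (CellTiter-Glo, 30 min at room temperature) reports viability of p53RE-bla HCT-116 cells after 16 h at 37 C with test compounds under metabolic activation by rat liver microsomes and NADPH at 0.5 mg/mL final each.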
For orientation: In qHTS, concentration-response curves come from the screen itself.

A short description of assay [8]: p53 small molecule agonists, cell-based qHTS assay: qHTS cell viability counter screen (AID 1963581). Also: nearly all actives have a fitted effect of over 45% in size. To be noted: p53RE-bla HCT-116 viability, ATP luminescence, 16 h; series mostly up to 66 µM. In outline:
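qHTS counter screen: 16 h compound exposure at 37 C of p53RE-bla HCT-116 cells (4,000 per well, seeded 5 h prior), cell viability by ATP luminescence.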

A short description of assay [9]: p53 small molecule agonists, cell-based qHTS assay (AID 1963582; active = well fitted activation curve with a large enough effect in the signal ratio in the repeat runs, not every such curve was filed as active; the % refers to the signal ratio). The settings on record: HCT-116 p53RE-bla reporter, beta-lactamase FRET ratio, 16 h; series mostly up to 66 µM. In outline:
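Measured: fluorescence from cleaved LiveBLAzer substrate. System: p53RE-bla cells, 16 h compound treatment at 37 C, 2 h substrate step at room temperature.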

In assay [10] the target is 5-hydroxytryptamine receptor 2A (Homo sapiens) (UniProt P28223). As to the kind of experiment: 5-hydroxytryptamine receptor 2A (HTR2A) small molecule antagonists, cell-based qHTS assay (AID 1963586). Also: nearly all actives have a fitted effect of over 45% in size. The settings on record: HTR2A-CHO cells, DOI-induced calcium flux, fluorescence; series mostly up to 61.5 µM. In outline: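 CHO cells stably expressing human HTR2A were plated for 18 h at 37 C, then loaded with calcium dye for 1 h. Compounds were preincubated 5 min at room temperature before DOI (4 nM solution) was added. Kinetic fluorescence was read for 3 min.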
Chain of 5-hydroxytryptamine receptor 2A (Homo sapiens) (P28223 whole entry, looked up): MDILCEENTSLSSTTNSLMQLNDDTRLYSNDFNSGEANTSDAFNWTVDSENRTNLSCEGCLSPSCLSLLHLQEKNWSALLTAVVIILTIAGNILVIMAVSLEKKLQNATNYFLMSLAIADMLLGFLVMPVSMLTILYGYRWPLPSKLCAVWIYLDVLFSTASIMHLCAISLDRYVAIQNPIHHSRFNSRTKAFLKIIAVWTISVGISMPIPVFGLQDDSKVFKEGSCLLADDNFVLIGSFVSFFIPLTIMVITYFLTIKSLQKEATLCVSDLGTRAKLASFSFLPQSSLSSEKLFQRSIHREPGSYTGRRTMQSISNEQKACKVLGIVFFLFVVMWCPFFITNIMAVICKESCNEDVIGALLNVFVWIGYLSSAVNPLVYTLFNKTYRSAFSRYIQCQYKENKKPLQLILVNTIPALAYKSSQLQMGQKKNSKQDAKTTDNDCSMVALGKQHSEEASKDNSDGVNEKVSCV

Assay [11] has the same target. As to the kind of experiment: 5-hydroxytryptamine receptor 2A (HTR2A) small molecule agonists, cell-based qHTS assay (AID 1963587). Also: nearly all actives have a fitted effect of over 30% in size. To be noted: HTR2A-CHO cells, calcium flux fluorescence, agonist mode; series mostly up to 76.8 µM. In outline: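 HTR2A-CHO cells, plated 18 h at 37 C/5% CO2, dye-loaded 1 h at 37 C; compounds in DMSO added by pin tool (agonist mode). Intracellular calcium flux read as kinetic fluorescence on FDSS over 2 min at 1 s intervals.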

The target in assay [12] is Muscarinic acetylcholine receptor M1 (Homo sapiens) (UniProt P11229). As to the kind of experiment: Cholinergic receptor muscarinic 1 (CHRM1) small molecule antagonists, cell-based qHTS assay (AID 1963588). Also: nearly all actives have a fitted effect of over 40% in size. The settings on record: CHRM1-CHO antagonist mode, calcium flux fluorescence; series mostly up to 61.5 µM. Summed up: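 Compounds were tested at 15 concentrations in three independent runs. Dye-loaded CHRM1-CHO cells were exposed 5 min at room temperature before stimulation by acetylcholine added at 50nM. Intracellular calcium was read kinetically on FDSS for 3 min.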
Chain of Muscarinic acetylcholine receptor M1 (Homo sapiens) (P11229 whole entry, looked up): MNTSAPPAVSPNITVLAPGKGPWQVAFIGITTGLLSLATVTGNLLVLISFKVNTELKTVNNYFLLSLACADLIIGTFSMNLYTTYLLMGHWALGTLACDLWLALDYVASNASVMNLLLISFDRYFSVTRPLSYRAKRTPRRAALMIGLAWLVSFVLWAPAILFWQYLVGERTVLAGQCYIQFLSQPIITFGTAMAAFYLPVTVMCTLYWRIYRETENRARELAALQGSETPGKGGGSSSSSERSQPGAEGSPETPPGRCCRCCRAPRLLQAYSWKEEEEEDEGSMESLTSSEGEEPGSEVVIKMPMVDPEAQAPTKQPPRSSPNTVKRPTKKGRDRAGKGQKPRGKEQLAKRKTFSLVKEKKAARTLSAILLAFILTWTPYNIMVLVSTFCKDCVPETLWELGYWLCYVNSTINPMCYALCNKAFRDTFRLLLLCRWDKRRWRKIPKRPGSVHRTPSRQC

Assay [13] has the same target. As to the kind of experiment: Cholinergic receptor muscarinic 1 (CHRM1) small molecule agonists, cell-based qHTS assay (AID 1963589). Also: nearly all actives have a fitted effect of over 35% in size. The settings on record: CHRM1-CHO cells, agonist mode, calcium flux fluorescence; series mostly up to 76.8 µM. In outline: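 Kinetic fluorescence (1 s intervals) of calcium-sensitive dye in human M1 CHO cells after compound addition; cells pre-incubated 18 h at 37 C/5% CO2 and dye-loaded 1 h.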

A short description of assay [14]: cAMP Responsive Elements (CRE) small molecule agonists, cell-based qHTS assay (AID 1963590). To be noted: CRE-bla HEK293T, beta-lactamase FRET ratio, 3 h; series mostly up to 92.4 µM. In outline: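 Test agents in DMSO were incubated 3 h at 37 C/5% CO2 with CRE-bla HEK 293T cells seeded 18 h earlier; LiveBLAzer B/G FRET substrate was added and read after 2 h at room temperature.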

Assay [15] deals with Beta-2 adrenergic receptor (Homo sapiens) (UniProt P07550). The assay is described as follows: Adrenergic beta2 receptor (ADRB2) small molecule antagonists, cell-based qHTS assay (AID 1963592). Also: nearly all actives have a fitted effect of over 50% in size. To be noted: CHO-ADRB2 cells, isoproterenol-stimulated cAMP HTRF ratio, 0.5 h; series mostly up to 92.4 µM. Summed up: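 Assay format: CHO-ADRB2 cells, 18-20hr seeding at 37C/5% CO2, then compound plus 1nM isoproterenol agonist mix for 0.5hr RT. Homogeneous time-resolved fluorescence cAMP detection after 1hr, expressed as 665/615 nm ratio.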
Chain of Beta-2 adrenergic receptor (Homo sapiens) (P07550 whole entry, looked up): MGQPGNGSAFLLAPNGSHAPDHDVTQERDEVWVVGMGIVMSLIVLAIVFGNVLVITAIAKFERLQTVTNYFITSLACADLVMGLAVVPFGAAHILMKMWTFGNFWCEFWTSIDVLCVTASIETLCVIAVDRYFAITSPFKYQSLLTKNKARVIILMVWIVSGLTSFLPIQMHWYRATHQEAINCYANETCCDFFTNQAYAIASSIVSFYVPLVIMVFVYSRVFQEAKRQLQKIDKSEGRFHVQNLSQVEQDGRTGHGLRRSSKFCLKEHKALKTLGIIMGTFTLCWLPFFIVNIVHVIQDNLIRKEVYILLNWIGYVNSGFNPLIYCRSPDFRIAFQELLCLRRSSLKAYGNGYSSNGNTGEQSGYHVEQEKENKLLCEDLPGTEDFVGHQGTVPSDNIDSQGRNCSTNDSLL

For assay [16], the target named is D(2) dopamine receptor (Homo sapiens) (UniProt P14416). As to the kind of experiment: Dopamine D2 receptor (DRD2) small molecule agonists, cell-based qHTS assay (AID 1963594). Also: nearly all actives have a fitted effect of over 35% in size. The settings on record: HEK293-DRD2 cAMP HTRF, agonist mode, 30 min; series mostly up to 92.4 µM. In outline: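 HEK293 cells stably expressing DRD2 were cultured 24 h at 37 C, then given Ro20-1724 (0.1 mM final) and compounds for 10 min at room temperature. NKH477 (200nM) was then added for 30 min. cAMP was read by HTRF.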
Chain of D(2) dopamine receptor (Homo sapiens) (P14416 whole entry, looked up): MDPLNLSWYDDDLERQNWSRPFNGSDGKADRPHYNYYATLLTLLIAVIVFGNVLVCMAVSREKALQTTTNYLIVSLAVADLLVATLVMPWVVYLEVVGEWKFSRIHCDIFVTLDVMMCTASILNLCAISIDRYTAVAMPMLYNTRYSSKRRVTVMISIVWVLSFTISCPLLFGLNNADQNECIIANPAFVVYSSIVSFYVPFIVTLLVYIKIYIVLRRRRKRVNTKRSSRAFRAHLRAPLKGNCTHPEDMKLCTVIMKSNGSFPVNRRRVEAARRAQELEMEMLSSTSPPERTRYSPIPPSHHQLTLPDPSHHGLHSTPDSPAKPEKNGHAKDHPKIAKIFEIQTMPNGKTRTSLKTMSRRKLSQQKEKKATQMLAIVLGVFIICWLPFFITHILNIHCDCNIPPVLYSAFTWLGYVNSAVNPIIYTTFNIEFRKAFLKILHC

Assay [17] has the same target. The assay is described as follows: Dopamine D2 receptor (DRD2) small molecule antagonists, cell-based qHTS assay (AID 1963595; active = well fitted inhibition curve with a large enough effect in the signal ratio in the repeat runs, with a control signal flat; the % refers to the signal ratio). The settings on record: HEK293-DRD2 cAMP HTRF antagonist mode; series mostly up to 92.4 µM. In outline: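 HEK293 cells stably expressing DRD2, preincubated with 0.1 mM Ro20-1724 and compounds 10 min, were stimulated with 200 nM NKH477 plus 12 nM quinpirole for 30 min at room temperature; cAMP measured by HTRF (665/620 nm).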

A short description of assay [18]: G protein-coupled receptor (GPCR) small molecule agonists, calcium flux assay: HEK293 wild type cell line counter screen (AID 1920065). To be noted: HEK293 WT calcium flux, fluorescence, agonist mode; series mostly up to 57.6 µM. In outline: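 Following 18 h incubation at 37 C/5% CO2, plates got calcium dye for 1 h; compounds, ATP or DMSO were then pinned in and fluorescence followed kinetically (480/540 nm).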

The nature of assay [19]: p53 small molecule agonists, cell-based qHTS assay with human liver microsomes (AID 1963577). To be noted: HCT-116 p53RE-bla with human liver microsomes, ratio, 16 h; series mostly up to 66 µM. In outline: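 p53RE-bla cells, 4,000/well, compound added after 5 h, with human liver microsomes 0.5 mg/mL and NADPH 0.5 mg/mL final; 16 h at 37 C, then LiveBLAzer 2 h RT, fluorescence.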

A short description of assay [20]: cAMP Responsive Elements (CRE) small molecule antagonists, cell-based qHTS assay (AID 1963591; active = well fitted inhibition curve with a large enough effect in the signal ratio in the repeat runs, not every such curve was filed as active; the % refers to the signal ratio). To be noted: CRE-bla HEK293T, beta-lactamase FRET ratio; series mostly up to 92.4 µM. In outline:
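Reporter line CRE-bla HEK 293T in dialyzed-FBS DMEM; cells preincubated 18 h, treated 3 h with compound plus NKH477 (0.25 uM final); LiveBLAzer FRET, 2 h RT.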

“And” between values parts separate entries of the source, which are not always exact repeats. Equal entries are not always repeated. Records with an inconclusive call do not appear. The source made the active and inactive calls. Unless noted, calls follow the shape of the full dose curve.

Chain of KiSS-1 receptor (Homo sapiens) (Q969F8 whole entry, looked up): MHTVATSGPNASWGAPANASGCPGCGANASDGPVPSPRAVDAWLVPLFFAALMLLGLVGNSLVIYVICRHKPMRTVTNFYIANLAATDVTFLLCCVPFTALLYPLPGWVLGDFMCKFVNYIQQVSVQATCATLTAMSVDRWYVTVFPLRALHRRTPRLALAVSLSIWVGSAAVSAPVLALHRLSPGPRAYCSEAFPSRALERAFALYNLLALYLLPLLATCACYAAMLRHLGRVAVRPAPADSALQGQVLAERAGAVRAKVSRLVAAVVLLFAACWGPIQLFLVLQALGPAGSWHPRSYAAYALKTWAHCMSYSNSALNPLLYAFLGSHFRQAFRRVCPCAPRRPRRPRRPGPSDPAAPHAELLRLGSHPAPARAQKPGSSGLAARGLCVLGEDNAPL

For `C=C(C)C#N`, the Potency entry in assay [1], in assay [2], in assay [3], in [4], in [5] and in assay [6] was “inactive” each time. In addition, the Potency result in assay [7], in assay [8], in assay [9], in [10], in assay [11] and in [12] was “inactive” throughout. Further, the Potency result in assay [13], in assay [14], in assay [15], in assay [16] and in assay [17] was “inactive” throughout.

As for `ClC1=C(Cl)C2(Cl)C3C(Cl)C=CC3C1(Cl)C2(Cl)Cl` (centres undefined), the Potency in [1] is 27.4 µM (active) and 61.1 µM (active). Further, the Potency entry in [2], in [3], in assay [18], in [19], in assay [5] and in assay [6] was “inactive” each time. The Potency result in assay [7], in [8], in assay [9], in assay [10], in assay [11] and in assay [12] was “inactive” throughout. Further, the Potency result in assay [13], in [14], in assay [20], in assay [15], in assay [16] and in assay [17] was “inactive” each time.

Regarding `Cc1ccc2ccccc2c1`, the Potency result in assay [1], in assay [2], in [3], in assay [4], in assay [19] and in [6] was “inactive” each time. Also, the Potency result in assay [7], in [8], in assay [9], in assay [10], in assay [11] and in [12] was “inactive” throughout. The Potency entry in [13], in assay [20], in assay [15], in assay [16] and in assay [17] was “inactive” in each case.

Consider `Nc1cccnc1`, for which the Potency result in assay [1], in assay [2], in assay [3], in assay [18], in assay [19] and in assay [5] was “inactive” in each case. The Potency result in [6], in assay [7], in [8], in [9], in [10] and in assay [11] was “inactive” throughout. For the same compound, the Potency entry in assay [12], in assay [13], in [14], in assay [20], in assay [15] and in assay [16] was “inactive” in each case.

For the compound `COC(=O)C(Br)CBr` (centres undefined), the Potency result in [1], in [2], in assay [3], in [4], in assay [19] and in assay [5] was “inactive” each time. In addition, the Potency result in assay [6], in [8], in [9], in assay [10], in assay [11] and in assay [12] was “inactive” in each case. Besides, the Potency result in assay [13], in assay [14], in [20], in [15] and in [16] was “inactive” each time.

Turning to `C=CC(=O)OC(C)(C)C`, the Potency result in assay [1], in assay [2], in assay [3], in assay [18], in assay [19] and in assay [5] was “inactive” throughout. For the same compound, the Potency entry in assay [6], in assay [7], in [8], in [9], in [10] and in assay [11] was “inactive” throughout. For the same compound, the Potency entry in assay [12], in assay [13], in [14], in [20], in assay [15] and in assay [16] was “inactive” in each case. The Potency result in assay [17] was “inactive”.

Take `CN(N=O)c1ccccc1`: the Potency entry in [1], in [2], in assay [3], in assay [4], in assay [6] and in assay [7] was “inactive” throughout. Besides, the Potency entry in assay [8], in assay [10], in [11], in assay [12], in assay [13] and in [20] was “inactive” throughout. Also, the Potency entry in assay [15], in assay [16] and in [17] was “inactive” each time.

As to `N#Cc1cc([N+](=O)[O-])ccc1N`, the Potency result in assay [1], in assay [2], in assay [3], in [4], in assay [19] and in assay [6] was “inactive” each time. In addition, the Potency result in assay [7], in assay [8], in assay [9], in [10], in [11] and in [12] was “inactive” in each case. For the same compound, the Potency result in [13], in [14], in assay [15], in assay [16] and in assay [17] was “inactive” in each case.
